# From ChEMBL document CHEMBL3988442, “University of Dundee, Small-Polar-MMV Screening Library” (2021)
# For some assays here: Results with a measured potency or affinity are listed apart.
# Assays:
# Design in all cases: scale not given: direction of the effect not stated beside the values
# [1] = target: Protein translocase subunit SecA (Escherichia coli (strain K12)) (UniProt P10408); assay: Assay to Identify E. coli SecA ATPase Inhibitors; format: functional; settings: 30 µM
# [2] = target: T1, Ubiquitin-activating enzyme e1, putative (Leishmania donovani (strain BPK282A1)) (UniProt E9BSI1); assay: Leishmania donovani Ubiquitin Activating Enzyme (LdE1); format: functional; settings: 30 µM
# T1 sequence (whole entry): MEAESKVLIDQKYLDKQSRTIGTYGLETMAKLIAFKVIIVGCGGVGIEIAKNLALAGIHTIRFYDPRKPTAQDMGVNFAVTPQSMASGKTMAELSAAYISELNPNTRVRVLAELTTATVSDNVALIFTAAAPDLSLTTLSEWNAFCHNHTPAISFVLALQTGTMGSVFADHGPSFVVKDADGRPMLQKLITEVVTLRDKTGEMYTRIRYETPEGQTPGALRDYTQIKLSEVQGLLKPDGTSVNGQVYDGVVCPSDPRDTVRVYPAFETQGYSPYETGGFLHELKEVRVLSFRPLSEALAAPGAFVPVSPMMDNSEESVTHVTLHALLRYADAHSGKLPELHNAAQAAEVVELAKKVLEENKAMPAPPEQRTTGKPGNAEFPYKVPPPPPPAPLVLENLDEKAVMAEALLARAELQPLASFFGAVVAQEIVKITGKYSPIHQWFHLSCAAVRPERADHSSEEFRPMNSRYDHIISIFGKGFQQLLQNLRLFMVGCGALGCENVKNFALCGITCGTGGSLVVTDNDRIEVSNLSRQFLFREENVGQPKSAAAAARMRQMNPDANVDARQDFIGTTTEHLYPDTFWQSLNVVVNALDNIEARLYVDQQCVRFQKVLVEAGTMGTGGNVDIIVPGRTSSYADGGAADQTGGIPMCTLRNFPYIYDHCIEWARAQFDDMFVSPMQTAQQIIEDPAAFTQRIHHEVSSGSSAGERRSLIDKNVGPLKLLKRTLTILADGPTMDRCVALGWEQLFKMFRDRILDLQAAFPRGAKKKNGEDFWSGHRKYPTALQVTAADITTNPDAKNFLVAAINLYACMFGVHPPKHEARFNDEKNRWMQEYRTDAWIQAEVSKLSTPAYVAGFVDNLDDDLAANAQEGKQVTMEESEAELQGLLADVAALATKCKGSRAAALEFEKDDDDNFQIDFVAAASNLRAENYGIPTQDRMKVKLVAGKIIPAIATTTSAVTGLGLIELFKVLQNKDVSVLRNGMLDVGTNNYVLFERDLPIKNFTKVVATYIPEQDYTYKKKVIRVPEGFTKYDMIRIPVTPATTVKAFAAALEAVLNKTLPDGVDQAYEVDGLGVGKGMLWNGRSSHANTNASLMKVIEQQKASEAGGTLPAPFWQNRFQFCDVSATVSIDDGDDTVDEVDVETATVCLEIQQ
# [3] = target: AMP-activated protein kinase, AMPK (Homo sapiens) (UniProt P54646+O43741+P54619+Q9UGJ0+Q9Y478+Q13131+Q9UGI9); assay: AMP-dependent Kinase enzyme assay. An in vitro enzyme assay that detects ADP turnover that is directly proportional to AMPK activity. This uses naive AMPK that is activated during the assay with MK-8722; format: functional; settings: 30 µM
# [4] = target: Sialic acid-binding Ig-like lectin 9 (Homo sapiens) (UniProt Q9Y336); assay: Hs-Siglec9 ALPHAscreen SOP 20170721; settings: 10 µM
# [5] = test system: Trypanosoma cruzi; assay: Trypanosoma cruzi phosphomannomutase and mannose-1-phosphate guanylyltransferase assay; format: functional; settings: 10 µM
# [6] = target: T2, Arginase-2, mitochondrial (Homo sapiens) (UniProt P78540); assay: in vitro enzyme assay to detect the production of urea directly proportional to the activity of Arginase II; format: functional; settings: 33.3 µM; note: in the data most compounds retested in dose-response had high values
# T2 sequence (whole entry): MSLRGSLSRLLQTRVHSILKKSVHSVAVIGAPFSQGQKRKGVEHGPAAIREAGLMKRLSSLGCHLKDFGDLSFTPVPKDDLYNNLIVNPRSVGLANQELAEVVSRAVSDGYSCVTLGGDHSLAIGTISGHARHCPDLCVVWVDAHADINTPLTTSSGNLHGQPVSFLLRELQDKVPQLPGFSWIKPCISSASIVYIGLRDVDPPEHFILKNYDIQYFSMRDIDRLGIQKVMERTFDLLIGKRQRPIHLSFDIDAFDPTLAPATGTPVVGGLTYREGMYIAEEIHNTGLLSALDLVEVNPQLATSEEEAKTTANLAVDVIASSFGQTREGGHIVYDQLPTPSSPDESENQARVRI
# [7] = target: T3, Proteasome subunit beta (Trypanosoma cruzi) (UniProt O96673); assay: Trypanosoma cruzi proteasome chymotrypsin-like activity (TcProtChymo) assay.; note: in the data most compounds retested in dose-response had high values; format: functional; settings: 9.37 µM
# T3 sequence (whole entry): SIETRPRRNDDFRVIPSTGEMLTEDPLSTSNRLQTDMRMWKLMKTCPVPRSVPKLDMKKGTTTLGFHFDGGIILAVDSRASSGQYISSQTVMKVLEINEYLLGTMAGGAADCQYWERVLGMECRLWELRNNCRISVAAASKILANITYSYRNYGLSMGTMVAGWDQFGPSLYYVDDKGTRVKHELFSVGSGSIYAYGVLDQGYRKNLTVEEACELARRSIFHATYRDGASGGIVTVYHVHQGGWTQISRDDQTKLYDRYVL
# [8] = species on record: Homo sapiens; assay: To identify inhibition of the IFN signalling (Jak-Stat) pathway via expression of an eGFP reporter gene under the control of an IFN-stimulated response element (ISRE) containing MxA promoter.; format: functional; settings: 30 µM
# [9] = target: T4, Tyrosyl-tRNA synthetase, putative (Trypanosoma cruzi (strain CL Brener)) (UniProt Q4DSP6); assay: Trypanosoma cruzi tyrosyl tRNA synthetase (TcYRS) _High Tyrosine SOP; format: functional; settings: 30 µM; note: in the data most compounds retested in dose-response had high values
# T4 sequence (whole entry): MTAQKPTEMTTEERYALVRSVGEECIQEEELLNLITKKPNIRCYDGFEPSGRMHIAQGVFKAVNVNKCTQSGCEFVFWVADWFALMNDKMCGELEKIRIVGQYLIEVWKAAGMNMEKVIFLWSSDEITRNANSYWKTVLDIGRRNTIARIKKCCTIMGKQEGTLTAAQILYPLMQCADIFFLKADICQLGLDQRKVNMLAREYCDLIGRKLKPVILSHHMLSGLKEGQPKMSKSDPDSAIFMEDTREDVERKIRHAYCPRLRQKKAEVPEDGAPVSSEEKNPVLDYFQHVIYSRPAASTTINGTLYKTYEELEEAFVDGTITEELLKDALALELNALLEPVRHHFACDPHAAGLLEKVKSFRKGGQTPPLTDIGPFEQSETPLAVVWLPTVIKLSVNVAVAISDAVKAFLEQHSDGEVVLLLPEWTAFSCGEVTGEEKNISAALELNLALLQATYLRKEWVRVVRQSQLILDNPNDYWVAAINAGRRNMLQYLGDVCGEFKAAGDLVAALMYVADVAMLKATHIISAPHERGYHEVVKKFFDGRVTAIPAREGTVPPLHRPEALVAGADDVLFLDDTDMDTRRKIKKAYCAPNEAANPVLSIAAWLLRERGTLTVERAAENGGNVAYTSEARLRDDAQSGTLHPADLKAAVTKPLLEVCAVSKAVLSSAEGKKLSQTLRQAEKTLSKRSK
# [10] = target: T4, Tyrosyl-tRNA synthetase, putative (Trypanosoma cruzi (strain CL Brener)); assay: Trypanosoma cruzi tyrosyl tRNA synthetase (TcYRS) SOP; format: functional; settings: 30 µM
# [11] = target: Chromo domain-containing protein 1 (Saccharomyces cerevisiae (strain ATCC 204508 / S288c) (Baker's yeast)) (UniProt P32657); assay: ScCHD-1 Enzyme Inhibition Assay; format: functional; settings: 30 µM; note: in the data most compounds retested in dose-response had high values
# Chromo domain-containing protein 1 (Saccharomyces cerevisiae (strain ATCC 204508 / S288c) (Baker's yeast)), sequence (P32657 whole entry, the tested form may be a part): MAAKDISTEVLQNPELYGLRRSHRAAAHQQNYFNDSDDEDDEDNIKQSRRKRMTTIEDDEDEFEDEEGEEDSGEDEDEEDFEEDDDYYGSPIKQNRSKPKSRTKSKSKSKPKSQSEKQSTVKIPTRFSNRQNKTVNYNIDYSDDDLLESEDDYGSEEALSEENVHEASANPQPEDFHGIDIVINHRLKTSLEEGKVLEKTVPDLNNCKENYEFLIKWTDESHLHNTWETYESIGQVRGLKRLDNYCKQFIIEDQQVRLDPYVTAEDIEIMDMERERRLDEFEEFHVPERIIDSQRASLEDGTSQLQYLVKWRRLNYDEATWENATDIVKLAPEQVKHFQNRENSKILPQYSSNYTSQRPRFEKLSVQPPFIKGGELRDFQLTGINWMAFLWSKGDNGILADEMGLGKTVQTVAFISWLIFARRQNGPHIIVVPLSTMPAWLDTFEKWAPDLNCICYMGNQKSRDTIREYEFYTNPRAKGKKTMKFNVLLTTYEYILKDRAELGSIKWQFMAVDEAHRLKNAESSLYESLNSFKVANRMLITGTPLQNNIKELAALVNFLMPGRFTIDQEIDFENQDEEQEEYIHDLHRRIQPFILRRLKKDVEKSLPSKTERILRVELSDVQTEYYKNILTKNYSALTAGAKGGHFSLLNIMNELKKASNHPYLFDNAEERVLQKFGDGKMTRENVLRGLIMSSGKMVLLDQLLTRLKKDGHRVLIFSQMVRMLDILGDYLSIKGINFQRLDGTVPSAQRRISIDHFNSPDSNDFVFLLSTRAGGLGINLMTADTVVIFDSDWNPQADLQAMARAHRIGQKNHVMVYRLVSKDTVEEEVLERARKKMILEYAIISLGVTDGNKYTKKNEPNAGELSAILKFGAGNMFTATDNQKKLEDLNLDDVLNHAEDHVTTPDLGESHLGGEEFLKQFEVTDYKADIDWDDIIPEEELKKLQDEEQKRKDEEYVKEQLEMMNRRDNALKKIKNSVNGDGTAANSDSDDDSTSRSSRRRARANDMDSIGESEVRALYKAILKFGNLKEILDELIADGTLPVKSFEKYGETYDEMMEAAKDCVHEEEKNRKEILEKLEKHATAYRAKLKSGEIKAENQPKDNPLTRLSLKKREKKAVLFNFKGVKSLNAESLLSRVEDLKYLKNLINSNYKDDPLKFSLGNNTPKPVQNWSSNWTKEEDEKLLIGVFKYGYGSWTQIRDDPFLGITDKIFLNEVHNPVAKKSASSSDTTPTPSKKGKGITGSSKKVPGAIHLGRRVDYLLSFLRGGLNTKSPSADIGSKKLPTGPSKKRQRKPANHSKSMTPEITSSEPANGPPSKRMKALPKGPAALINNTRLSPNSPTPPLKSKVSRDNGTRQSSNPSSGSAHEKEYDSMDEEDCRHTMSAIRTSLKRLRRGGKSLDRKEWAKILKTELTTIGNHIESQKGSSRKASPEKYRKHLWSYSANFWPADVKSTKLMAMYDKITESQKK
# Sialic acid-binding Ig-like lectin 9 (Homo sapiens), sequence (Q9Y336 whole entry): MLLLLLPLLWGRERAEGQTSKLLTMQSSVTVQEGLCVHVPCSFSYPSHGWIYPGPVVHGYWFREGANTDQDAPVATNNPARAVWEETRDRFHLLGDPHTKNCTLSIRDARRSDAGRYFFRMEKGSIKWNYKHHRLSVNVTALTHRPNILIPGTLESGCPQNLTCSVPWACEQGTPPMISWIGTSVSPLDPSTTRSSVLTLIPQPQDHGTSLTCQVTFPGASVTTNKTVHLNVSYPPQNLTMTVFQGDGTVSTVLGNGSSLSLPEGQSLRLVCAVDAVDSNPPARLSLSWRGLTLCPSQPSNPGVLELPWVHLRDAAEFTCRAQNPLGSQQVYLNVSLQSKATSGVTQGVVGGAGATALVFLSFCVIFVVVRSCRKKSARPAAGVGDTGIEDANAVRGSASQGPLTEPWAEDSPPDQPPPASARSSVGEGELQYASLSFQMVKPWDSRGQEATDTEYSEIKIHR
# Protein translocase subunit SecA (Escherichia coli (strain K12)), sequence (P10408 whole entry): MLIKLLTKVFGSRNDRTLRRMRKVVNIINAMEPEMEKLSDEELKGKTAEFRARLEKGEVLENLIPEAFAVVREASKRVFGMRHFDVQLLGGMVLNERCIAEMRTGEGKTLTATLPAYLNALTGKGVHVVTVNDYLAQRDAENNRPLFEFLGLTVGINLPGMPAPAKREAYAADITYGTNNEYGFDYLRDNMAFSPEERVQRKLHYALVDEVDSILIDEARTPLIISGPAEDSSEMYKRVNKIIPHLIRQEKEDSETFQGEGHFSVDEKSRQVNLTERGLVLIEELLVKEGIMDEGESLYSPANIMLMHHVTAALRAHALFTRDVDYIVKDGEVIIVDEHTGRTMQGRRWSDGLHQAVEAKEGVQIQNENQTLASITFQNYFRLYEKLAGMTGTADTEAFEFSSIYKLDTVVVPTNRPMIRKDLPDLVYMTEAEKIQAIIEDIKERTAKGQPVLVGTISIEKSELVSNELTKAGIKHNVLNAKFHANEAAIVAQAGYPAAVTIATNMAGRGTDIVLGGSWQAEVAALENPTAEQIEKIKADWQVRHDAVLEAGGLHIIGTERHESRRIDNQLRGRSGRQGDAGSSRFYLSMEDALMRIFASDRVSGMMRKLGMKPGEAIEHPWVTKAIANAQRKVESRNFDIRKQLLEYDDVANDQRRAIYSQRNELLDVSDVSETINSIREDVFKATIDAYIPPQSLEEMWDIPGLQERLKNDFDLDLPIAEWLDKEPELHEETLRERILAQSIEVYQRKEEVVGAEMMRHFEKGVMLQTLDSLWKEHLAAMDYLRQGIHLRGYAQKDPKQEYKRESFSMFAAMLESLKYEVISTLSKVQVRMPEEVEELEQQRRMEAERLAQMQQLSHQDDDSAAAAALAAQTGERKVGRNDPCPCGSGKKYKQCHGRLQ
Structure (SMILES),Percent Effect [1],Percent Effect [2],Percent Effect [3],Percent Effect [4],Percent Effect [5],Percent Effect [6],Percent Effect [7],Percent Effect [8],Percent Effect [9],Percent Effect [10],Percent Effect [11]
CS(=O)(=O)c1ccc(OCCNCc2ccc(F)cc2F)cc1,-5.74%,8.22%,1.54%,2.33%,4.37%,-7.19%,9.85%,6.01%,8.33%,13.6%,-1.49%
CCN(c1ccc(C(=O)NCCCN2CCCC2)cc1)S(=O)(=O)CC,-0.13%,5.26%,-1.17%,-1.94%,-9.83%,-7.1%,14.1%,-5.53%,4.25%,7.79%,-3.78%
Cc1nc(CN2C(=O)CC[C@H]3[C@@H]2CCN3C(=O)c2ccsc2)cs1,2.29%,10.8%,2.71%,-8.13%,4.2%,-1.59%,28%,-19.9%,5.41%,15.4%,-0.758%
CC(C)n1cc(CN2CCCN(C(=O)c3cc(Cl)c[nH]3)CC2)cn1,-2.91%,10.8%,-4.13%,15.8%,1.23%,-4.41%,0.36%,15.2%,2.46%,13.6%,-8.52%
O[C@H]1[C@H](n2cc(-c3ccccc3)nn2)c2ccccc2C12CCNCC2,-1.97%,6.94%,-7.62%,0.48%,1.65%,-1.77%,10.2%,12.5%,5.26%,15.4%,-2.48%
CN(C)C(=O)COCc1cncc2c1CCN(Cc1cnn(C)c1)C2,-4.54%,10.4%,1.37%,20%,0.0983%,-6.9%,11.8%,10.6%,3.23%,8.64%,-2.53%
CCOc1ncccc1C(=O)NCCN(CC)C1CC1,-6.27%,3.8%,1.07%,-1.89%,-0.103%,5.38%,8.75%,5.7%,1.04%,0%,-23.1%
NCc1cnn(-c2ccccc2C(=O)NCc2ccncc2)c1,-3.81%,6.76%,13.5%,-2.83%,-2.96%,-0.232%,6.08%,6.53%,3.23%,11.7%,-5.06%
O=C(CCc1nccs1)N1CCN(c2ccccc2F)CC1,-4.98%,7.59%,-1.29%,-1.48%,8.4%,-6.46%,-2.05%,5.18%,2.46%,8.86%,-2.22%
CC(=O)N1CCC2(CC1)CC(Oc1ccccc1)CO2 (configuration not stated),1.79%,2.74%,2.24%,9.38%,-4.17%,-1.2%,19.6%,1.3%,6.25%,8.64%,3.27%
CC(=O)N1CCOCC2(CN(Cc3ccc(C)o3)CCO2)C1 (configuration not stated),-8.61%,2.67%,0.553%,-4.1%,0.591%,0.699%,1.67%,17.8%,3.19%,1.28%,-4.82%
O=C(c1nc(COc2ccc3c(c2)OCO3)no1)N1CCCC1,-2.38%,1.33%,-0.332%,4.46%,-6.88%,-12.5%,9.98%,3.63%,3.17%,5.13%,-8.92%
COC(=O)C(c1cc(F)ccc1F)N(C)C(=O)c1cccnc1O (configuration not stated),-4.02%,6.33%,7.36%,-2.25%,-1.33%,0.645%,10.3%,-7.9%,1.04%,12.7%,-12.9%
CCN(C)c1ncnc2c1CCN(C(=O)N1CCCC1)CC2,1.86%,10.7%,-0.0235%,0.87%,-8.88%,-54.7%,17.6%,-9.36%,4.17%,15%,-5.04%
O=S1(=O)COCCN1Cc1cccc(Cl)c1,-1.74%,5.41%,-2.78%,6.98%,7.92%,-1.91%,13.4%,17.7%,8.99%,12.2%,-2.28%
COCC1CN(C(=O)C2=CCCCC2)Cc2cnn(CC3CC3)c21 (configuration not stated),-1.86%,13%,2.96%,2.46%,1.48%,-4.52%,10.1%,18%,7.41%,16.7%,-9.46%
CCC1=N[C@@]2(CC[C@@H]3CN(Cc4ccc(Cl)cc4)C[C@@H]32)C(=O)N1C,-4.15%,2.7%,3.53%,4.31%,-0.0978%,-13.1%,16.4%,14.7%,0%,2.56%,2.84%
Cc1nc(CN2CCn3cc(CNC(=O)C4CCC4)nc3C2)cs1,-1.94%,13.3%,-0.557%,6.49%,4.63%,-45.3%,24.1%,-2.13%,9.38%,27.5%,-8.63%
CCn1cnnc1CNC(=O)N1CCN(Cc2ccccc2)CC1,-4.19%,26%,-4.86%,-6.22%,6.95%,-2.32%,12.1%,0.217%,8.57%,30.6%,-22.4%
COc1cc(CN2CCN(c3cccc(OC)c3)C(=O)C2)cc(OC)c1,-1.99%,1.39%,-1.82%,-5.46%,-5.34%,-4.42%,10.9%,-15.2%,2.1%,2.56%,-2.05%
Cc1noc(CCCC(=O)NC(C)c2ccccn2)n1 (configuration not stated),-1.78%,18.4%,-1.11%,2.7%,3.01%,2.68%,6.52%,3.32%,10.3%,21.9%,-13.2%
O[C@H]1[C@H](n2cc(-c3cccnc3)nn2)c2ccccc2C12CCNCC2,-1.28%,4.17%,-0.513%,14.2%,2.82%,12.4%,3.86%,-3.37%,3.16%,10.3%,-3.88%
